Compound activity deposited in PubChem by several laboratories.
A selection: hits, their analogues and other compounds. The true share with any hit is near 1.4%.
Mtb hypoxia inh = PubChem AID 1159583; M. tuberculosis hypoxia-regulated fluorescent reporter, fluorescence; fluorescence inhibition, % (concentration not given with the values); 300,000 compounds, 0.1% hits; in the data active means fluorescence inhibition mostly above about 23%, no sharp cut-off; inactive means mostly below about 17%
ugtP null kill = growth inhibition of ugtP-null S. aureus, primary screen, RN4220 ugtP deletion, OD600; 16 h; growth inhibition, % (no concentration beside the values); 330,000 compounds, 0.54% hits; in the data active means growth inhibition above about 68%;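 further: plate controls were untreated wells for no effect and antibiotic for full effect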
PriA SSB inh = inhibitors of Klebsiella pneumoniae PriA binding to SSB C-terminal tail, primary screen, biochemical, AlphaScreen | AlphaScreen SSBct-PriA binding, biotinylated peptide | PriA–SSB C-terminal tail interaction (Klebsiella pneumoniae) | 430,000 compounds, 0.6% hits | inhibition, % at 33 µM; in the data active means inhibition mostly above about 37%, no sharp cut-off; inactive means mostly below about 20%;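 further: plate controls were negative control peptide for no effect and reference peptide for full effect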
CCHFV vOTU inh = CCHFV vOTU protease inhibitors, primary screen, biochemical, Pep-AMC substrate, fluorescence. inhibition, % at 11.5 µM. 370,000 compounds, 0.55% hits. AID 651958, 2012; in the data active means inhibition above about 30%; further: 0% = vehicle wells with enzyme and 100% = no enzyme wells
Sa RN4220 lethal = growth inhibition of S. aureus RN4220, primary screen, OD600; inhibition, % (test concentration not listed); 330,000 compounds, 0.33% hits; 16 h; in the data active means inhibition above about 85%;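 further: plate controls were untreated cells for no effect and reference antibiotic for full effect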
Numbers without * were called inactive.

O=C(Nc1nnc(C(F)(F)F)s1)C1COc2ccccc2O1 (centres undefined) was read as ugtP null kill 88*, PriA SSB inh -3, CCHFV vOTU inh 1 and Sa RN4220 lethal 91.
Screening O=C(CCl)N1c2ccccc2SCC1c1ccccc1 (centres undefined) returned PriA SSB inh 3 and CCHFV vOTU inh -18.
For COC1(CNS(=O)(=O)c2ccc(-c3coc(C)n3)cc2)Cc2ccccc2C1 the results were PriA SSB inh -10.
Screening O=C(CSc1nccn1Cc1ccc2c(c1)OCO2)Nc1ccc2c(c1)OCCO2 returned PriA SSB inh 11.
COc1ccccc1NC(=O)c1cc2cc(Br)ccc2cc1O was read as Mtb hypoxia inh 9, ugtP null kill 100*, PriA SSB inh -16, CCHFV vOTU inh 0 and Sa RN4220 lethal 99*.
COc1ccccc1-n1ncc2c(=O)[nH]c(SCCC(C)C)nc21 was read as PriA SSB inh 1.
For CN1CCN(S(=O)(=O)c2cccc(C(=O)Nc3nc(-c4ccccn4)cs3)c2)CC1 the results were PriA SSB inh 124*.
`Cn1nc(C(=O)Nc2ccc(S(N)(=O)=O)cc2)ccc1=O` gave PriA SSB inh 5.
For CC1CC(C)CN(CCCNC(=O)c2ccc3nc(N4CCCCC4)sc3c2)C1 (centres undefined) the results were Mtb hypoxia inh 10, ugtP null kill 3, PriA SSB inh -7, CCHFV vOTU inh 5 and Sa RN4220 lethal -1.
For O=C(Nc1nc(-c2ccccn2)cs1)c1ccc(NC(=O)c2cccs2)cc1 the results were PriA SSB inh 97*.
Screening CC(C)OC(=O)CSc1ccc([N+](=O)[O-])cc1[N+](=O)[O-] returned PriA SSB inh 59*.
`Cc1c(NC(=O)C(=O)/C=C(/O)c2ccc(Cl)cc2)c(=O)n(-c2ccccc2)n1C` gave Mtb hypoxia inh 18, ugtP null kill 3 and Sa RN4220 lethal 4.
For Cc1onc(-c2ccccc2)c1C(=O)NN=Cc1cc(Br)c(O)c(Br)c1 the results were Mtb hypoxia inh -1, ugtP null kill 5, PriA SSB inh 4 and Sa RN4220 lethal 12.
Screening CC1(Cc2cc(Cl)ccc2C(F)(F)F)C(=O)Nc2ccc(-c3ccc(F)c(Cl)c3)cc21 (centres undefined) returned CCHFV vOTU inh 20.
Screening O=C(Nc1ccc2nc(-c3ccco3)c(-c3ccco3)nc2c1)N1CCN(c2ccccn2)CC1 returned Mtb hypoxia inh 1, ugtP null kill -3, PriA SSB inh 3, CCHFV vOTU inh 30* and Sa RN4220 lethal 18.
For O=[N+]([O-])c1cccnc1SCc1ccccc1 the results were Mtb hypoxia inh -7, ugtP null kill -1, PriA SSB inh 48*, CCHFV vOTU inh 7 and Sa RN4220 lethal 1.
Screening O=C(c1ccco1)N(CCCn1ccnc1)c1nc2c(F)cccc2s1 returned PriA SSB inh 72*.
`O=C(CCl)c1ccc(O)c2ncccc12` gave PriA SSB inh 121*.
Cc1ccc(C(=O)NCCn2ncccc2=O)cc1C was read as PriA SSB inh -4.
For O=Cc1c(Cl)nc2ccccn2c1=O the results were Mtb hypoxia inh 0, ugtP null kill 5, PriA SSB inh -1, CCHFV vOTU inh 7 and Sa RN4220 lethal 4.
For CCCCC(=O)Nc1nc(-c2ccccn2)cs1 the results were PriA SSB inh 50*.
CN(Cc1ccccc1F)C(=O)c1ccc(Oc2ccccc2)cc1 was read as Mtb hypoxia inh 6, ugtP null kill 91*, PriA SSB inh -33, CCHFV vOTU inh 13 and Sa RN4220 lethal 78.
`N#Cc1nc(-c2ccccc2)oc1N1CCCCC1` gave Mtb hypoxia inh 10, ugtP null kill -14, PriA SSB inh 3 and Sa RN4220 lethal 2.
`COc1ccc(CCNC(=O)c2cc3c(=O)n4ccccc4nc3n(Cc3ccco3)c2=N)cc1OC` gave Mtb hypoxia inh 39*, ugtP null kill -1, PriA SSB inh 10, CCHFV vOTU inh -10 and Sa RN4220 lethal 2.
Cc1cc(C)c2c(ccc3ccccc32)n1 was read as PriA SSB inh -10 and CCHFV vOTU inh -6.
